# In PubChem BioAssay:
# Unmarked numbers belong to inactive results. Active and inactive are the calls of the source. Unless noted, no stated cut-off is given here; in the data, active means inhibition above about 33%; inactive means the rest.
# How the values were obtained:
# [1] = StAR promoter reporter inhibitors, counter-screen for LRH-1 inverse agonist project, cell-based, luminescence, high throughput (AID 651611; in the data active means inhibition above about 28%); conditions: StAR promoter luciferase reporter counterscreen, at 3.6 µM, stronger effect = higher value
# [2] = target: Nuclear receptor subfamily 5 group A member 2 (Homo sapiens) (UniProt O00482); assay: NR5A2 activity suppression in reporter cells – cell-based, luminescence, confirmation (AID 651613; in the data active means inhibition above about 42%;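 further: HEK293T cells co-transfected with LRH-1 and StAR promoter luciferase reporter; 0% = vehicle wells and 100% = parental cells lacking receptor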); conditions: cell-based LRH-1 luciferase reporter, inverse agonism; at 3.6 µM; stronger effect = higher value
# Chain of Nuclear receptor subfamily 5 group A member 2 (Homo sapiens) (O00482 whole entry, looked up): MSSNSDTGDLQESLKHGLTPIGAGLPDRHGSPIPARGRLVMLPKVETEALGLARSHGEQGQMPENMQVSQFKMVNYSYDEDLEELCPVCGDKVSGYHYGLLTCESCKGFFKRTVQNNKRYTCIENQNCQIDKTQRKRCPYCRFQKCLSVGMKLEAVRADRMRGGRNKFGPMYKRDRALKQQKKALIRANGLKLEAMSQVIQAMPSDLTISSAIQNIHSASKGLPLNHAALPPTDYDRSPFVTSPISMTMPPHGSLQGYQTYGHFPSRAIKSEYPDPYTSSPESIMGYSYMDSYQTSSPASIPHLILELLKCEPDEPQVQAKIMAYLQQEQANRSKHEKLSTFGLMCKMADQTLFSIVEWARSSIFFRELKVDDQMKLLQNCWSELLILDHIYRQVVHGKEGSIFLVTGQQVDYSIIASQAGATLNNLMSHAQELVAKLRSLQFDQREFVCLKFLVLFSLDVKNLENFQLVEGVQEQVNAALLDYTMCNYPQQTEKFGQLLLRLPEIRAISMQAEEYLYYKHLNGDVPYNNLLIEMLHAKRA
# [3] = target: Steroidogenic factor 1 (Homo sapiens) (UniProt Q13285); assay: inverse agonism at SF1 nuclear receptor – cell-based, luminescence, high throughput, counter-screen for LRH-1 inverse agonist project (AID 651614; in the data active means inhibition above about 44%;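 further: cells cotransfected with StAR promoter reporter and SF1 expression vector; 0% = vehicle on cells with receptor and 100% = vehicle on cells lacking receptor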); conditions: cell-based SF1 luciferase reporter, at 3.6 µM, stronger effect = higher value
# Chain of Steroidogenic factor 1 (Homo sapiens) (Q13285 whole entry, looked up, the tested form may be a part): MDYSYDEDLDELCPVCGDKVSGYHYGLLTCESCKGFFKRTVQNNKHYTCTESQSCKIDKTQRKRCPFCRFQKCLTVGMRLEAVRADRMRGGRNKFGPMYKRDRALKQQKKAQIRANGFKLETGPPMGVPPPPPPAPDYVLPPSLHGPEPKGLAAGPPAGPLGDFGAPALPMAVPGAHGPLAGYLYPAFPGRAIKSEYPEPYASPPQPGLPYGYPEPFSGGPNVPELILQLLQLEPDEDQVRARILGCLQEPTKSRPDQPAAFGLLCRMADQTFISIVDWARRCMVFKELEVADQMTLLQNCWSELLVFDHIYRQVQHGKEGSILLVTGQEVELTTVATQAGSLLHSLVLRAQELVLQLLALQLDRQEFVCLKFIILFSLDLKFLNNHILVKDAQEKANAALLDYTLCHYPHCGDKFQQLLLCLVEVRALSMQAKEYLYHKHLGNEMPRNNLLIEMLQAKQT
# [4] = compounds suppressing VP16-driven luciferase signal – cell-based, luminescence, high throughput, counter-screen for LRH-1 inverse agonist project (AID 651615); conditions: Gal4-VP16 luciferase reporter cells, at 3.6 µM, stronger effect = higher value
Structure (SMILES),inhibition [1],inhibition [2],inhibition [3],inhibition [4]
O=C(O)c1c[nH]c2c([N+](=O)[O-])cccc2c1=O,10.4%,35.2%,29.6%,5.89%
Cc1ccc2[nH]c(C)c(/C=C/c3cc[n+](C)cc3)c2c1,39.2% (active),77.4% (active),67.3% (active),67.8% (active)
CCOc1ccc(CCNC(=O)COC(=O)c2ccc(OC)c(OC)c2OC)cc1OCC,11.7%,53.8% (active),55.5% (active),-6.44%
O=C(Nc1nnc(C2=COCCO2)o1)c1ccc([N+](=O)[O-])s1,18.6%,49.4% (active),40.3%,-6.2%
CN1CCN(c2nc(-c3ccccc3O)nc3ccccc23)CC1,5.26%,42% (active),26.3%,39.5% (active)
Cc1c(C(=O)N(Cc2ccc(F)cc2)C2CCS(=O)(=O)C2)oc2ccccc12 (stereo not drawn),36.8% (active),8.94%,31.4%,-5.18%
Cc1cccc(C(=O)N[C@H](C(=O)Nc2ncc(C)s2)C(C)C)c1,35.8% (active),58.7% (active),39.8%,8.22%
CCOc1ccc2c(c1)sc(N)[n+]2Cc1cc(C)cc2cccnc12,30.7% (active),56.2% (active),32.1%,39.5% (active)
Cc1ccc(Nc2nc(-c3cccnc3)nc3ccccc23)cc1,36.1% (active),54.1% (active),59.5% (active),14%
COc1cc2c(cc1OC)CN(C(=O)c1ccc([N+](=O)[O-])o1)CC2,12.4%,65.1% (active),64.4% (active),7.13%
COc1ccc(/C=C2/C(=O)OCc3cc(OC)c(OC)cc32)cc1,36.9% (active),56.4% (active),57.9% (active),23.4%
COC(=O)c1ccc(NC(=O)COc2cccc(-n3cnnn3)c2)cc1,-5.38%,41.3% (active),32.5%,-9.98%
CC[C@@H](C(=O)[C@@H](C)[C@@H](O)[C@H](C)[C@@H]1O[C@@H]([C@@H](CC)C(=O)O)CC[C@@H]1C)[C@H]1O[C@]2(C=C[C@@H](O)[C@]3(CC[C@@](C)([C@H]4CC[C@](O)(CC)[C@H](C)O4)O3)O2)[C@H](C)C[C@@H]1C,87% (active),103% (active),92.7% (active),92.3% (active)
COc1ccc(CC(N)c2csc(Nc3ncccn3)n2)cc1 (stereo not drawn),49.2% (active),26.2%,33.1%,15.5%
O=C(COc1ccc2ccc(=O)oc2c1)Nc1ccc(N2CCOCC2)cc1,13.3%,57.3% (active),45.5% (active),-5.4%
C=CCn1c(CCNC(=O)c2cccs2)nnc1SCC(=O)Nc1cccc(Cl)c1C,8.38%,57.9% (active),53.4% (active),2.77%
C/C(=N\Nc1nc2ccccc2[nH]1)c1ccccn1,71.4% (active),83.1% (active),73.9% (active),2.13%
CCN(CC)c1ccc(NC(=O)CSc2nnc(N)s2)cc1C,-2.14%,57.1% (active),51.4% (active),-4.26%
COc1ccc(NC(=O)COc2cccc3c2CCN(C)C3=O)c(OC)c1,20.5%,65.9% (active),61.6% (active),-23.8%
Cc1sc2ncnc(NCC(O)c3ccc([N+](=O)[O-])cc3)c2c1C (stereo not drawn),15.4%,51.7% (active),53.5% (active),42.1% (active)
CC(C)C(=O)N1CCN(c2ccc(NC(=O)c3ccc([N+](=O)[O-])o3)cc2)CC1,8.38%,59.5% (active),60.5% (active),-4.74%
O=C(NC1CCCC(C(F)(F)F)C1)c1ccc([N+](=O)[O-])o1 (stereo not drawn),15.8%,65.4% (active),63% (active),-1.15%
CCOc1ccc(NC(=O)CSc2nc3ccccc3c(=O)n2CCCC(=O)NCC2CCCO2)cc1 (stereo not drawn),1.46%,41.9% (active),40.1%,-6.22%
C#Cc1cccc(Nc2nc(NC(C)C)nc3ccsc23)c1,17.7%,63.6% (active),60.9% (active),20.3%
CCOC(=O)c1cc2sccc2n1CC(=O)Nc1ccc2c(c1)OCCO2,7.97%,55.1% (active),52.2% (active),-2.96%
Cc1cc(=O)oc2cc(OCC(=O)N3CCN(C(=O)C4COc5ccccc5O4)CC3)ccc12 (stereo not drawn),21.1%,49% (active),42.1%,-11%

Structure (SMILES),inhibition [1],inhibition [2],inhibition [3],inhibition [4]
Cc1cc(C)c2sc(NC(=O)c3ccc([N+](=O)[O-])o3)nc2c1,-1.04%,54.4% (active),53.5% (active),-7.08%
O=C(NCc1ccco1)c1ccc([N+](=O)[O-])o1,7.6%,60.5% (active),59.6% (active),-13.8%
COc1cccc(C(C)(O)c2nc(-c3ccoc3)cs2)c1 (stereo not drawn),-0.36%,30.2%,21.5%,-0.14%
Cc1[nH]c2ccccc2c1/C=N/Nc1ccc([N+](=O)[O-])cc1,-1.71%,55.8% (active),56.5% (active),-3.15%
O=C(Nc1ccccc1C(=O)NCCCn1ccnc1)c1ccccc1,14.8%,53.6% (active),42.1%,-3.84%
O=C(Nc1cc(Cl)ccc1-n1cncn1)c1ccc([N+](=O)[O-])s1,23.2%,68.4% (active),69.2% (active),-10.3%
CCOc1ccc(CCNC(=O)COC(=O)c2cccnc2OCC)cc1OCC,2.1%,53.3% (active),48.7% (active),0.35%
CC(=O)Nc1ccc2nc(NC(=O)c3ccc([N+](=O)[O-])o3)sc2c1,1.53%,53.5% (active),55.8% (active),-32.4%
COc1ccc(NC(=O)COC(=O)c2c(-c3ccccc3)noc2C)cc1,15.3%,63% (active),66.1% (active),-5.04%
CCNc1nc(-c2sc(NC(=O)C(C)(C)C)nc2C)c(-n2cc(-c3ccccc3)nn2)s1,60.9% (active),27.6%,41.4%,35.7% (active)
O=C(COC(=O)Cc1ccccc1[N+](=O)[O-])NCc1ccc(Cl)cc1,11.3%,37.2%,34.4%,-5.74%
CCOCc1c(C(=O)Nc2ccccc2N2CCN(C)CC2)oc2ccccc12,13.5%,70.5% (active),73% (active),8.89%
C/C(=N\N1CCN(c2ccc(Cl)cc2)CC1)c1cccc([N+](=O)[O-])c1,12.5%,15.8%,21.2%,8.61%
CC(C)Cn1c(N)c(C(=O)NCC2CCCO2)c2nc3ccccc3nc21 (stereo not drawn),23.3%,42.8% (active),37.3%,1.28%
Cc1csc(NC(=O)CSc2nc3[nH]c(=O)cc(O)c3s2)n1,15.2%,60.5% (active),68.1% (active),-21.4%
Cc1ccc2c(c1)Oc1ccc(NC(=O)CCl)cc1C(=O)N2,61.7% (active),68.3% (active),75.6% (active),16.8%
CCN(CC)C1=CC(=O)OC12CCCCC2,2.42%,51.2% (active),48.7% (active),-9.57%
Cc1cccc(NC(=O)CSC2=NN3CCCC(=O)N=C3S2)c1C,-10.1%,53.1% (active),49% (active),-5.97%
COc1ccc(N2CCN(C(=O)C3CCC(Cn4c(=S)[nH]c5ccccc5c4=O)CC3)CC2)cc1 (stereo not drawn),9.08%,36.1%,39.2%,26.8%
Cc1nnsc1S(=O)c1ccc(Br)cc1 (stereo not drawn),4.11%,45.4% (active),44.9% (active),3.37%
COc1ccc(OC)c(CCNC(=O)Cn2nc(C)c3c(C)n(-c4ccc(C)cc4)nc3c2=O)c1,38.8% (active),68% (active),63.8% (active),52% (active)
COc1ccc(CCNC(=O)COC(=O)Cc2ccccc2[N+](=O)[O-])cc1,8.86%,65.5% (active),61.4% (active),-6.51%
O=C(NCc1ccc2c(c1)OCO2)c1cc([N+](=O)[O-])ccc1N1CCCCC1,44.1% (active),36.2%,47.6% (active),30.3%
Cc1ccc(S(=O)(=O)NCc2ccncc2)c(C)c1C,17.9%,56.9% (active),59.5% (active),53.4% (active)
CC(C)NC(=O)N1Cc2cc(C(=O)NC3CCCC3)nc(-c3cccc(-c4cccnc4)c3)c2[C@@H]1CCO,24.3%,45.1% (active),42.1%,5.54%
O=C(Nc1ccc2oc(-c3cccnc3)nc2c1)c1ccc([N+](=O)[O-])o1,8.01%,58.1% (active),62.5% (active),-5.53%
